Where a chain is given by its changes, count along the chain named.
target: T1, SIX6 (Homo sapiens, UniProt O95475 114-200, L167I); experiment: PBM; 200 nM protein, PBS; conditions: dsDNA, one strand shown
T1 sequence: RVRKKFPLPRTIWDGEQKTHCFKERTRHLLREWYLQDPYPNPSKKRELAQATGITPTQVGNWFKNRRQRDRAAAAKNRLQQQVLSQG

Row | Sequence | binding signal
1 | GGATCACA | 11.1 upbm affinity estimate (log intensity, higher = more binding, comparable within an allelic series)
2 | AGGGATCA | 11.1 upbm affinity estimate (log intensity, higher = more binding, comparable within an allelic series)
3 | AGATGATA | 11.1 upbm affinity estimate (log intensity, higher = more binding, comparable within an allelic series)
4 | ATACTAAC | 10.1 upbm affinity estimate (log intensity, higher = more binding, comparable within an allelic series)
5 | AGTGATCC | 11.1 upbm affinity estimate (log intensity, higher = more binding, comparable within an allelic series)
6 | CAGATATC | 11.1 upbm affinity estimate (log intensity, higher = more binding, comparable within an allelic series)

target: HOXA4 (Homo sapiens, UniProt Q00056 201-287, W262R); experiment: PBM; 200 nM protein, PBS; conditions: dsDNA, one strand shown
Sequence (Q00056 201-287 W262R): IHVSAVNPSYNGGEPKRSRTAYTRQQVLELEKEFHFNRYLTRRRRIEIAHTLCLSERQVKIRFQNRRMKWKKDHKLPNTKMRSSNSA

Row | Sequence | binding signal
7 | AGCCCGAG | 9.9 upbm affinity estimate (log intensity, higher = more binding, comparable within an allelic series)
8 | ATGAATGA | 10.2 upbm affinity estimate (log intensity, higher = more binding, comparable within an allelic series)
9 | CCGAGAGG | 9.76 upbm affinity estimate (log intensity, higher = more binding, comparable within an allelic series)
10 | GCCTCCCA | 9.78 upbm affinity estimate (log intensity, higher = more binding, comparable within an allelic series)
11 | CCCGACGC | 9.83 upbm affinity estimate (log intensity, higher = more binding, comparable within an allelic series)
12 | TAATTTGA | 10.4 upbm affinity estimate (log intensity, higher = more binding, comparable within an allelic series)
13 | CCCTCTCG | 9.84 upbm affinity estimate (log intensity, higher = more binding, comparable within an allelic series)
14 | GCGGACCC | 9.75 upbm affinity estimate (log intensity, higher = more binding, comparable within an allelic series)
15 | GGGGGAAC | 9.66 upbm affinity estimate (log intensity, higher = more binding, comparable within an allelic series)
16 | GATCCCCC | 9.9 upbm affinity estimate (log intensity, higher = more binding, comparable within an allelic series)
17 | GCCAAGCC | 9.84 upbm affinity estimate (log intensity, higher = more binding, comparable within an allelic series)
18 | ACCTTCGC | 9.98 upbm affinity estimate (log intensity, higher = more binding, comparable within an allelic series)
19 | CAGGCTTC | 9.89 upbm affinity estimate (log intensity, higher = more binding, comparable within an allelic series)
20 | CAGGAAGG | 9.86 upbm affinity estimate (log intensity, higher = more binding, comparable within an allelic series)
21 | CGCGCGCG | 9.91 upbm affinity estimate (log intensity, higher = more binding, comparable within an allelic series)
22 | GCACCACC | 9.87 upbm affinity estimate (log intensity, higher = more binding, comparable within an allelic series)
23 | CCCCACGG | 9.8 upbm affinity estimate (log intensity, higher = more binding, comparable within an allelic series)

Row | Sequence | binding signal
24 | CAGCCTCC | 9.65 upbm affinity estimate (log intensity, higher = more binding, comparable within an allelic series)
25 | CCCCCCAG | 9.46 upbm affinity estimate (log intensity, higher = more binding, comparable within an allelic series)
26 | AGCCACGG | 9.87 upbm affinity estimate (log intensity, higher = more binding, comparable within an allelic series)
27 | GACCCTCC | 9.82 upbm affinity estimate (log intensity, higher = more binding, comparable within an allelic series)
28 | GCCGGCCC | 9.58 upbm affinity estimate (log intensity, higher = more binding, comparable within an allelic series)
29 | GCCCGGAC | 9.85 upbm affinity estimate (log intensity, higher = more binding, comparable within an allelic series)
30 | CCCCAGGC | 9.71 upbm affinity estimate (log intensity, higher = more binding, comparable within an allelic series)
31 | CCGGCAGG | 9.95 upbm affinity estimate (log intensity, higher = more binding, comparable within an allelic series)
32 | CCCTGGTC | 9.79 upbm affinity estimate (log intensity, higher = more binding, comparable within an allelic series)
33 | CCCGAGGG | 9.81 upbm affinity estimate (log intensity, higher = more binding, comparable within an allelic series)
34 | CCGAAGGC | 9.78 upbm affinity estimate (log intensity, higher = more binding, comparable within an allelic series)
35 | CCGGACGG | 9.78 upbm affinity estimate (log intensity, higher = more binding, comparable within an allelic series)
36 | CCCCCTTC | 9.36 upbm affinity estimate (log intensity, higher = more binding, comparable within an allelic series)
37 | CCCGAAGG | 9.83 upbm affinity estimate (log intensity, higher = more binding, comparable within an allelic series)
38 | GAGGTTGC | 9.8 upbm affinity estimate (log intensity, higher = more binding, comparable within an allelic series)
39 | GCCCCGAC | 9.84 upbm affinity estimate (log intensity, higher = more binding, comparable within an allelic series)

target: HOXC9 (Homo sapiens, UniProt P31274 178-260, K195R); experiment: PBM; 200 nM protein, PBS; conditions: dsDNA, one strand shown
Sequence (P31274 178-260 K195R): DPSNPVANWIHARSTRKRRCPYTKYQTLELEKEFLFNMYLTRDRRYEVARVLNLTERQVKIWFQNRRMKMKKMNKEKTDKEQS

Row | Sequence | binding signal
40 | AGCCCGAG | 9.64 upbm affinity estimate (log intensity, higher = more binding, comparable within an allelic series)
41 | ATGAATGA | 11.2 upbm affinity estimate (log intensity, higher = more binding, comparable within an allelic series)
42 | CCGAGAGG | 9.41 upbm affinity estimate (log intensity, higher = more binding, comparable within an allelic series)
43 | GCCTCCCA | 9.58 upbm affinity estimate (log intensity, higher = more binding, comparable within an allelic series)
44 | CCCGACGC | 9.46 upbm affinity estimate (log intensity, higher = more binding, comparable within an allelic series)
45 | CAGGCTTC | 9.38 upbm affinity estimate (log intensity, higher = more binding, comparable within an allelic series)
46 | AGCCACGG | 9.64 upbm affinity estimate (log intensity, higher = more binding, comparable within an allelic series)
47 | GACCCTCC | 9.64 upbm affinity estimate (log intensity, higher = more binding, comparable within an allelic series)
48 | CCCGAGGG | 9.47 upbm affinity estimate (log intensity, higher = more binding, comparable within an allelic series)
49 | CCGGACGG | 9.56 upbm affinity estimate (log intensity, higher = more binding, comparable within an allelic series)

target: HOXC10 (Homo sapiens, UniProt Q9NYD6 254-340); experiment: PBM; 200 nM protein, PBS; conditions: dsDNA, one strand shown
Sequence (Q9NYD6 254-340): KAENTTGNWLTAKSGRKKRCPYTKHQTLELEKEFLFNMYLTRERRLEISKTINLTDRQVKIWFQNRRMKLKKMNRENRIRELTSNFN

Row | Sequence | binding signal
50 | CCCTCTCG | 10.1 upbm affinity estimate (log intensity, higher = more binding, comparable within an allelic series)
51 | GCCAAGCC | 10.1 upbm affinity estimate (log intensity, higher = more binding, comparable within an allelic series)
52 | CAGGCTTC | 9.9 upbm affinity estimate (log intensity, higher = more binding, comparable within an allelic series)
53 | CGCGCGCG | 10.1 upbm affinity estimate (log intensity, higher = more binding, comparable within an allelic series)
54 | CCCCACGG | 10.1 upbm affinity estimate (log intensity, higher = more binding, comparable within an allelic series)
55 | CCGGCAGG | 10.2 upbm affinity estimate (log intensity, higher = more binding, comparable within an allelic series)
56 | CCCCCTTC | 9.64 upbm affinity estimate (log intensity, higher = more binding, comparable within an allelic series)
57 | CCCGAAGG | 9.96 upbm affinity estimate (log intensity, higher = more binding, comparable within an allelic series)
58 | GAGGTTGC | 9.94 upbm affinity estimate (log intensity, higher = more binding, comparable within an allelic series)
59 | GCCCCGAC | 10.1 upbm affinity estimate (log intensity, higher = more binding, comparable within an allelic series)

target: ALX4 (Homo sapiens, UniProt Q9H161 200-286); experiment: PBM; 200 nM protein, PBS; conditions: dsDNA, one strand shown
Sequence (Q9H161 200-286): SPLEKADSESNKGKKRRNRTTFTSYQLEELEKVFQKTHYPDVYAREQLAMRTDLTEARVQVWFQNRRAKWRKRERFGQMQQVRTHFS

Row | Sequence | binding signal
60 | GCCTCCCA | 8.34 upbm affinity estimate (log intensity, higher = more binding, comparable within an allelic series)
61 | GCGGACCC | 8.35 upbm affinity estimate (log intensity, higher = more binding, comparable within an allelic series)
62 | ACCTTCGC | 8.16 upbm affinity estimate (log intensity, higher = more binding, comparable within an allelic series)
63 | CCGAAGGC | 8.05 upbm affinity estimate (log intensity, higher = more binding, comparable within an allelic series)
64 | CCCGAAGG | 7.8 upbm affinity estimate (log intensity, higher = more binding, comparable within an allelic series)

target: T2, PAX4 (Homo sapiens, UniProt O43316 9-242, R200K); experiment: PBM; 200 nM protein, PBS; conditions: dsDNA, one strand shown
T2 sequence: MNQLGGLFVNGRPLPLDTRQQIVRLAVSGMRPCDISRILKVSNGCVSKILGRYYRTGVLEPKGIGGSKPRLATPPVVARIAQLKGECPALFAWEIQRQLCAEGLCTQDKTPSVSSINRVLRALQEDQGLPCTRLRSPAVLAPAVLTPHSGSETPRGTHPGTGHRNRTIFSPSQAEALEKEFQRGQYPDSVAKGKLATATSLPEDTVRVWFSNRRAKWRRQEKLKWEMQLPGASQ

Row | Sequence | binding signal
65 | TAATTTGA | 11.7 upbm affinity estimate (log intensity, higher = more binding, comparable within an allelic series)
66 | GCACCACC | 9.27 upbm affinity estimate (log intensity, higher = more binding, comparable within an allelic series)
67 | CCCTGGTC | 9.07 upbm affinity estimate (log intensity, higher = more binding, comparable within an allelic series)

target: PRRX1 (Homo sapiens, UniProt P54821 80-166, F113S); experiment: PBM; 200 nM protein, PBS; conditions: dsDNA, one strand shown
Sequence (P54821 80-166 F113S): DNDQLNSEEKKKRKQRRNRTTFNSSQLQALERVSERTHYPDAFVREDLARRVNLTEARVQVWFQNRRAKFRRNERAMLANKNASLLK

Row | Sequence | binding signal
68 | TAATTTGA | 10.7 upbm affinity estimate (log intensity, higher = more binding, comparable within an allelic series)
69 | GGGGGAAC | 9.45 upbm affinity estimate (log intensity, higher = more binding, comparable within an allelic series)
70 | CAGGCTTC | 9.37 upbm affinity estimate (log intensity, higher = more binding, comparable within an allelic series)
71 | CAGGAAGG | 9.25 upbm affinity estimate (log intensity, higher = more binding, comparable within an allelic series)
72 | CCCCCCAG | 9 upbm affinity estimate (log intensity, higher = more binding, comparable within an allelic series)
73 | CCCCAGGC | 9.11 upbm affinity estimate (log intensity, higher = more binding, comparable within an allelic series)
74 | GAGGTTGC | 9.19 upbm affinity estimate (log intensity, higher = more binding, comparable within an allelic series)
75 | GCCCCGAC | 9.25 upbm affinity estimate (log intensity, higher = more binding, comparable within an allelic series)

target: T3, PAX4 (Homo sapiens, UniProt O43316 9-242); experiment: PBM; 200 nM protein, PBS; conditions: dsDNA, one strand shown
T3 sequence: T2 sequence with K192R

Row | Sequence | binding signal
76 | TAATTTGA | 12.2 upbm affinity estimate (log intensity, higher = more binding, comparable within an allelic series)
77 | GCACCACC | 9.29 upbm affinity estimate (log intensity, higher = more binding, comparable within an allelic series)
78 | CCCTGGTC | 9.08 upbm affinity estimate (log intensity, higher = more binding, comparable within an allelic series)

target: HOXB6 (Homo sapiens, UniProt P17509 132-218, K202E); experiment: PBM; 200 nM protein, PBS; conditions: dsDNA, one strand shown
Sequence (P17509 132-218 K202E): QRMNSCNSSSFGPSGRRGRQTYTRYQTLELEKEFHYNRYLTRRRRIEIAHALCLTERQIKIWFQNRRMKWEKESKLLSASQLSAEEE

Row | Sequence | binding signal
79 | CAGCCTCC | 8.86 upbm affinity estimate (log intensity, higher = more binding, comparable within an allelic series)
80 | GCCGGCCC | 8.94 upbm affinity estimate (log intensity, higher = more binding, comparable within an allelic series)
81 | GCCCGGAC | 9.01 upbm affinity estimate (log intensity, higher = more binding, comparable within an allelic series)
82 | CCGGACGG | 8.96 upbm affinity estimate (log intensity, higher = more binding, comparable within an allelic series)

target: ALX4 (Homo sapiens, UniProt Q9H161 200-286, Q225E); experiment: PBM; 200 nM protein, PBS; conditions: dsDNA, one strand shown
Sequence (Q9H161 200-286 Q225E): as the sequence (Q9H161 200-286) above, with Q26E counted along it

Row | Sequence | binding signal
83 | GCCTCCCA | 8.34 upbm affinity estimate (log intensity, higher = more binding, comparable within an allelic series)
84 | GCGGACCC | 8.27 upbm affinity estimate (log intensity, higher = more binding, comparable within an allelic series)
85 | ACCTTCGC | 8.2 upbm affinity estimate (log intensity, higher = more binding, comparable within an allelic series)
86 | CCGAAGGC | 8.35 upbm affinity estimate (log intensity, higher = more binding, comparable within an allelic series)

Reference: publication PMC11006913
